Shown are actives, neighbours in structure and some others; about 21% of the full set was active somewhere.
Shiga toxin inh = A qHTS for Small Molecule Inhibitors of Shiga Toxin; inhibition, % at 38.7 µM; 290,000 tested, 9.2% active; Vero cells, Shiga toxin protein synthesis inhibition reporter; in the data active = inhibition mostly above about 28%, no sharp cut-off; inactive = mostly below about 43%; also: 0% is about no effect
Pf growth 96h = Primary qHTS for delayed death inhibitors of the malarial parasite plastid, 96 hour incubation | P. falciparum luciferase reporter growth, 96 h | Potency, µM (highest dose often 28.7 µM), inactives show at the highest dose activity change, negative = inhibition, usual class: inhibitors | 320,000 tested, 6.9% active | AID 504834, 2011; also: potency is read from the fitted curve at half-maximal effect; % is scaled to controls: 0 for no effect and ±100 for the full control effect
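Parasite growth measured via integrated firefly luciferase reporter in P. falciparum. Infected erythrocytes at 2% hematocrit, 0.05% parasitemia final were treated 96 hours at 37 C under 5% CO2, and luminescence was read.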
Pf growth 48h = Primary qHTS for delayed death inhibitors of the malarial parasite plastid, 48 hour incubation; Potency, µM (doses to about 28.7 µM), for the others: at the top dose activity change, negative = inhibition, usual class: inhibitors; 310,000 tested, 5.9% active; AID 504832, 2011; P. falciparum luciferase growth in erythrocytes, 48 h; also: potency is read from the fitted curve at half-maximal effect; % is scaled to controls: 0 for no effect and ±100 for the full control effect
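Luciferase-expressing P. falciparum in infected erythrocytes (2% hematocrit, 0.1% parasitemia final) in RPMI 1640/0.5% Albumax were exposed to compound for 48 hours at 37 C, 5% CO2; growth read as luminescence.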
Cycloheximide cs = Cycloheximide Counterscreen for Small Molecule Inhibitors of Shiga Toxin | 300,000 tested, 12% active | cell reporter, cycloheximide protein synthesis inhibition counterscreen | max response, % | AID 2314, 2010; in the data active = max response mostly above about 13%, no sharp cut-off; inactive = mostly below about 14%; also: read at 38.3 µM for the half of the compounds with a filed dose; 0% is about no effect
Active calls of the source: *; ? = inconclusive; . = no result given; + = active, no number; [ ] = another dose, or the depositor's remark. Unless noted, calls follow the shape of the dose curve; as a rule, active = well fitted inhibition curve with a large enough effect; inconclusive = small, poorly fitted or top-dose-only effect, or another doubt; inactive = no such curve, though single readings can be large or run the other way.

SMILES | Shiga toxin inh | Pf growth 96h | Pf growth 48h | Cycloheximide cs
O=C(c1ccc(=O)oc1)N1CCCc2ccccc21 | 76* | 172% | 85% | 51*
Oc1c(Cl)cc(Cl)cc1C1=NNC(c2ccc(Cl)cc2)C1 (stereo not drawn) | 73* | -100% | -7% | 31*
O=C(CC(SCCO)c1ccc(F)cc1)c1ccco1 (stereo not drawn) | 104* | -7% | ? | 52*
CCC1CCCCN1C(=O)CCc1nnc(Cc2c[nH]c3ccccc23)o1 (stereo not drawn) | 31* | ? | -27% | 9
CC1CCCCN1S(=O)(=O)c1ccc(NC(=O)c2cccs2)cc1 (stereo not drawn) | 37 | ? | 15µM* | 13
Nn1c(SCC(=O)Nc2ccccc2C(F)(F)F)nncc1=O | -8 | 6% | 10% | 2
Cc1cccc(/C(N)=N/OC(=O)c2cccs2)c1 | 106* | 3% | 311% | 71*
c1ccc(CCn2cnc3ccccc32)cc1 | 25 | 84% | 25% | 29*
COc1cc(C2CC(=O)Oc3c(C(CCN4CCOCC4)c4ccc(N(C)C)cc4)c(OC)cc(OC)c32)cc(OC)c1OC (stereo not drawn) | -3 | ? | 12µM* | -2
COc1ccc(S(=O)(=O)N2CCC(C(=O)NCc3ccncc3)CC2)cc1C | -12 | 237% | 2% | -4
CC1(CCc2ccccc2)NC(=O)N(CC(=O)N2CCCCCC2)C1=O (stereo not drawn) | . | 2% | 3% | .
CCN1C(=O)[C@H]2[C@@H](c3ccc(C)cc3)N3C(=O)N(c4cccc(Cl)c4)C(=O)[C@@]3(CC(C)C)[C@H]2C1=O | . | 8.3µM* | ? | .
O=[N+]([O-])c1ccc(N2CCN(c3nc(-c4ccc(Cl)cc4)cs3)CC2)cc1 | -15 | 7% | . | -2
O=C(Nc1cccc2cccnc12)c1cccc2ccccc12 | -1 | 1% | . | -1
Cc1ccc(-c2nn(-c3cc(Cl)ccc3[N+](=O)[O-])c(=O)c3ccccc23)cc1C | -4 | ? | 5.2µM* | -1
O=C(O)Cc1ccc2oc(-c3cccnc3)nc2c1 | 20 | 37% | 23% | -3
Cc1cccc(-n2cc(CN3CCN(c4ccccn4)CC3)c(-c3cccc(F)c3)n2)c1 | 2 | ? | ? | -3
COCCn1c(Cc2ccccc2)nnc1SCC(=O)NC1CC1 | 3 | -9% | 31% | 1
COc1cc(NC(=O)CNc2ccc(Cl)c(S(=O)(=O)N3CCOCC3)c2)cc(OC)c1 | . | ? | 5.2µM* | .
O=C(NCc1cccs1)C1CCCN1C(=O)Nc1ccccc1Cl (stereo not drawn) | -8 | -16% | 32% | -5
COc1ccc2[nH]c3c(=O)n(CCc4ccccc4)cnc3c2c1 | 27 | 14% | 27% | 2
Cn1cnnc1SCC(=O)c1ccc2c(c1)CCCC2 | 69* | 19% | 109% | 32*
COc1ccc(-c2nn(-c3ccccc3)cc2C(N)=O)cc1OC | . | 15µM* | 42% | 6
COc1cc(C(=O)Nc2ccc(O)cc2C(=O)O)ccc1OC(C)=O | -16 | 4% | 34% | -3
CCOC(=O)N1CCN(CC(O)COc2c(C)cc(C)cc2C)CC1 (stereo not drawn) | 2 | 133% | 15% | -6
SMILES | Shiga toxin inh | Pf growth 96h | Pf growth 48h | Cycloheximide cs
O=C(Nc1ccc(C(=O)NC2CCCCC2)cc1)c1cccnc1 | -5 | ? | -14% | -2
O=C(N/N=C/c1cccc(O)c1)C(=O)N1CCCCCC1 | 4 | ? | 7% | 8
COc1ccc(-c2csc(Nc3cccnc3)n2)cc1 | 99* | -5% | 0% | 52*
O=C(Nc1ccccc1C(=O)N/N=C/c1ccco1)c1ccccc1 | + | 23% | 28% | 17
Cc1ccc(-c2cc(C(=O)O)c3ccccc3n2)s1 | 25 | 2% | 16% | 23
O=C(Nc1ccc(Cl)cc1)Nc1nnc(CSCc2ccc(Cl)cc2)s1 | -7 | 8.3µM* | 4.1µM* | -6
c1ccc(C2[C@H]3CN(CC4CCCCC4)[C@H](c4ccccc4)C34CC2(c2ccccc2)C4)cc1 (stereo partly drawn) | 13 | ? | ? | -3
O=C(CSc1nnnn1-c1cccc(Cl)c1)Nc1ccc2c(c1)CCC2 | -16 | 1.9µM* | 4% | -3
CC(C)CCN(C(=O)c1ccc(Br)cc1)c1c(N)n(Cc2ccccc2)c(=O)[nH]c1=O | . | -10% | 7% | .
N/C(CS(=O)(=O)c1ccccn1)=N\OC(=O)c1ccc(Cl)cc1 | 35 | 27% | 22% | 26*
COc1cccc(NC(=O)c2ocnc2C)c1 | 63* | 17% | 79% | 25*
COc1cc(/C=N/NC(=S)Nc2cccc(S(=O)(=O)N(C)C)c2)cc(OC)c1O | -31 | 12µM* | -30% | 13
CCCCN(C)C(=O)c1cc2cc3ccc(OC)cc3nc2o1 | 79* | -22% | 10%[0.00184 µM] | 29*
COC(=O)c1ccc2c(c1)N(C)S(=O)(=O)c1cnc(SCC(=O)C(C)(C)C)nc1-2 | -3 | -5% | -23% | 1
Cc1cc(O)c(C(=O)/C=C/c2ccc(C(C)C)cc2)c(=O)o1 | 66* | -11% | 17% | 53*
Cn1c(SCC(=O)Nc2ccc(NC(=O)c3cccs3)cc2)nnc1-c1ccncc1 | -4 | 28% | -1% | -2
O=C(COc1ccc2ccc(=O)oc2c1)NCc1ccccn1 | -11 | -3% | 3% | -2
Cc1ccc(OCC(=O)N/N=C/c2ccccc2)c([N+](=O)[O-])c1 | 18 | 18% | -10% | 18
CC1(C)CC(=O)C2=C(C1)OC(N)=C(C#N)C2Cc1ccccc1 (stereo not drawn) | -1 | -18% | 0% | -1
Cc1ccccc1N(CC(=O)NCc1ccco1)C(=O)CCC(=O)Nc1nccs1 | 24 | ? | -19% | -4
Cc1ccc(C)n1-c1ccc(C(=O)N/N=C/c2ccncc2)cc1 | 14 | ? | ? | -2
CN(C)/C=N/c1c(C#N)cnn1-c1nc2ccccc2s1 | 87* | -3% | 82% | 44*
COc1ccc(NC(=O)c2sc3ncn(CC(=O)N4CCCCC4)c(=O)c3c2C)cc1OC | -8 | ? | -24% | -2
COc1ccc(C2C(CC(=O)O)=C(Nc3ccccc3)C(=O)N2c2ccccc2)cc1 (stereo not drawn) | 132 | 10% | 75% | 37*
Cc1ccccc1C(=O)O/N=C(\N)Cc1cccs1 | 95* | ? | ? | 88*
SMILES | Shiga toxin inh | Pf growth 96h | Pf growth 48h | Cycloheximide cs
CCCCCC(=O)Nc1ccc(C(=O)COC(=O)CN2C(=O)NC3(CCCC3)C2=O)cc1 | . | 32% | 24% | .
CN(C)S(=O)(=O)c1cccc2c1C(=O)c1ccccc1C2=O | -7 | 10µM* | 12µM* | -2
CC(C)c1nnc(NC(=O)CCC(=O)Nc2ccc3cn[nH]c3c2)s1 | 28 | 50% | 27% | -2
CCOC(=O)[C@@H]1[C@H]2COc3cc(OC)ccc3[C@H]2N2C(=O)N(c3cccc(Cl)c3)C(=O)[C@@]12C | 20 | ? | 10µM* | -2
OC1OC[C@@H](O)[C@H](O)[C@@H]1O (stereo partly drawn) | . | 19% | 6% | .
FC(F)(F)c1ccccc1-n1c(-c2ccco2)n[nH]c1=S | 30* | 10% | 113% | 21*
Cc1cccc(N(C(=O)c2ccc(CN3CCOCC3)o2)C(C(=O)NC(C)(C)C)c2ccc(F)cc2)c1 (stereo not drawn) | -14 | ? | 8.3µM* | 5
COc1ccc(-n2nc([N+](=O)[O-])c(=NCCc3ccc(C)cc3)n2O)cc1 | 47 | ? | 26% | 5
O=C(/C=C/c1ccccc1)NC(NC(=S)Nc1cc(Cl)ccc1Cl)C(Cl)(Cl)Cl (stereo not drawn) | 28 | 10µM* | ? | 8
COC(=O)CCC(=O)NC(=S)Nc1ccccc1F | -7 | 12% | 4% | 1
CCOC(=O)C1CCN(C(=O)c2cc(COc3ccc(F)cc3F)on2)CC1 | 127* | 21% | 36% | 63*
CC(C)(C)c1ccc(C(=O)Nc2ccc(F)cc2)s1 | 71* | 5% | 31% | 40*

Assay outcomes from PubChem.
